Among all 5,500 compounds or so, about 2,000 (36%) were called active. Inconclusive results (about 18%) are left out. Rule as the data show it: active = normalized growth mostly below about 0.91 (no sharp cut-off); inconclusive = no clear call, values can overlap the other calls; inactive = mostly above about 0.92. This is one part of the list.
Assay: chemical genetic growth profiling, strain panel (AID 1159580);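 also: tested at 20 µM; growth read once vehicle control cultures reached saturation at 30 °C; 1 = growth at the plate median or of vehicle wells; lower values mean less growth of the strain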
Conditions: growth OD

Measured: normalized growth

CCCCC/C=C\C/C=C\C/C=C\C/C=C\CCCC(=O)O
inactive: S. cerevisiae deletion strains, locus YJR043C, strain POL32, hits give low values 0.975 | S. cerevisiae deletion strains, locus YJR075W, strain HOC1, hits give low values 0.968 | S. cerevisiae deletion strains, locus YKL009W, strain mrt4, hits give low values 0.982 | S. cerevisiae deletion strains, locus YKL068W, hits give low values 0.973 | S. cerevisiae deletion strains, locus YKL085W, strain MDH1 (second series), hits give low values 0.958 | S. cerevisiae deletion strains, locus YKL085W, strain MDH1, hits give low values 0.958 | S. cerevisiae deletion strains, locus YKL160W, strain elf1, hits give low values 0.98 | S. cerevisiae deletion strains, locus YKL190W, strain CNB1, hits give low values 0.987 | S. cerevisiae deletion strains, locus YKR026C, strain gcn3, hits give low values 0.944 | S. cerevisiae deletion strains, locus YKR091W, strain srl3, hits give low values 0.967 | S. cerevisiae deletion strains, locus YLL001W, strain dnm1, hits give low values 0.96 | S. cerevisiae deletion strains, locus YLL026W, hits give low values 0.976 | S. cerevisiae deletion strains, locus YLL041C, strain sdh2, hits give low values 0.975 | S. cerevisiae deletion strains, locus YLR027C, strain aat2, hits give low values 0.978 | S. cerevisiae deletion strains, locus YLR039C, strain RIC1, hits give low values 0.686 | S. cerevisiae deletion strains, locus YLR058C, strain SHM2, hits give low values 0.972 | S. cerevisiae deletion strains, locus YLR102C, strain apc9, hits give low values 0.971 | S. cerevisiae deletion strains, locus YLR221C, strain rsa3, hits give low values 0.972 | S. cerevisiae deletion strains, locus YLR258W, strain gsy2, hits give low values 0.966 | S. cerevisiae deletion strains, locus YLR262C, strain YPT6, hits give low values 0.719 | S. cerevisiae deletion strains, locus YLR268W, strain sec22, hits give low values 1.01 | S. cerevisiae deletion strains, locus YLR320W, strain mms22, hits give low values 0.884 | S. cerevisiae deletion strains, locus YLR330W, strain CHS5, hits give low values 0.984 | S. cerevisiae deletion strains, locus YLR342W, strain FKS1 (second series), hits give low values 0.942 | S. cerevisiae deletion strains, locus YLR342W, strain FKS1, hits give low values 0.969 | S. cerevisiae deletion strains, locus YLR357W, strain rsc2, hits give low values 0.935 | S. cerevisiae deletion strains, locus YLR370C, strain arc18, hits give low values 0.964 | S. cerevisiae deletion strains, locus YLR371W, strain rom2, hits give low values 0.975 | S. cerevisiae deletion strains, locus YLR384C, strain iki3, hits give low values 0.982 | S. cerevisiae deletion strains, locus YLR418C, strain cdc73, hits give low values 0.953 | S. cerevisiae deletion strains, locus YML016C, strain PPZ1, hits give low values 1 | S. cerevisiae deletion strains, locus YML032C, strain rad52, hits give low values 0.967 | S. cerevisiae deletion strains, locus YML120C, strain ndi1, hits give low values 0.986 | S. cerevisiae deletion strains, locus YML124C, strain tub3, hits give low values 0.983 | S. cerevisiae deletion strains, locus YMR058W, strain fet3, hits give low values 0.919 | S. cerevisiae deletion strains, locus YMR078C, strain ctf18, hits give low values 0.964 | S. cerevisiae deletion strains, locus YMR125W, strain sto1, hits give low values 0.977 | S. cerevisiae deletion strains, locus YMR129W, hits give low values 0.977 | S. cerevisiae deletion strains, locus YMR205C, strain PFK2, hits give low values 0.919 | S. cerevisiae deletion strains, locus YMR223W, strain ubp8, hits give low values 0.953 | S. cerevisiae deletion strains, locus YMR231W, strain pep5, hits give low values 0.974 | S. cerevisiae deletion strains, locus YMR263W, strain SAP30, hits give low values 1 | S. cerevisiae deletion strains, locus YMR307W, strain GAS1, hits give low values 0.966 | S. cerevisiae deletion strains, locus YNL067W, strain RPL9B, hits give low values 0.987 | S. cerevisiae deletion strains, locus YNL128W, strain TEP1, hits give low values 0.995 | S. cerevisiae deletion strains, locus YNL153C, strain GIM3, hits give low values 1 | S. cerevisiae deletion strains, locus YNL209W, strain ssb2, hits give low values 0.983 | S. cerevisiae deletion strains, locus YNL233W, strain BNI4, hits give low values 0.981 | S. cerevisiae deletion strains, locus YNL248C, strain rpa49, hits give low values 0.972 | S. cerevisiae deletion strains, locus YNL250W, strain rad50, hits give low values 0.924 | S. cerevisiae deletion strains, locus YNL271C, strain bni1, hits give low values 0.973 | S. cerevisiae deletion strains, locus YNL298W, strain CLA4, hits give low values 0.956 | S. cerevisiae deletion strains, locus YNL322C, strain KRE1 (second series), hits give low values 0.996 | S. cerevisiae deletion strains, locus YNL322C, strain KRE1, hits give low values 0.986 | S. cerevisiae deletion strains, locus YNR049C, strain mso1, hits give low values 0.971 | S. cerevisiae deletion strains, locus YNR052C, strain pop2, hits give low values 0.977 | S. cerevisiae deletion strains, locus YOL006C, strain TOP1, hits give low values 0.836 | S. cerevisiae deletion strains, locus YOL012C, strain htz1 0.8 | S. cerevisiae deletion strains, locus YOL147C, strain pex11, hits give low values 0.987 | S. cerevisiae deletion strains, locus YOR001W, strain rrp6, hits give low values 0.971 | S. cerevisiae deletion strains, locus YOR061W, strain CKA2, hits give low values 0.986 | S. cerevisiae deletion strains, locus YOR069W, strain VPS5, hits give low values 0.99 | S. cerevisiae deletion strains, locus YOR070C, strain gyp1, hits give low values 0.98 | S. cerevisiae deletion strains, locus YOR080W, strain dia2, hits give low values 0.97 | S. cerevisiae deletion strains, locus YOR083W, strain WHI5, hits give low values 0.996 | S. cerevisiae deletion strains, locus YOR106W, strain vam3, hits give low values 0.978 | S. cerevisiae deletion strains, locus YOR136W, strain idh2, hits give low values 0.965 | S. cerevisiae deletion strains, locus YOR144C, strain elg1, hits give low values 0.986 | S. cerevisiae deletion strains, locus YOR184W, strain ser1, hits give low values 0.895 | S. cerevisiae deletion strains, locus YOR265W, strain rbl2, hits give low values 0.978 | S. cerevisiae deletion strains, locus YOR270C, strain vph1, hits give low values 0.924 | S. cerevisiae deletion strains, locus YOR290C, strain snf2, hits give low values 0.89 | S. cerevisiae deletion strains, locus YOR316C, strain cot1, hits give low values 0.982 | S. cerevisiae deletion strains, locus YPL051W, strain arl3, hits give low values 0.985 | S. cerevisiae deletion strains, locus YPL055C, strain LGE1, hits give low values 0.972 | S. cerevisiae deletion strains, locus YPL078C, strain atp4, hits give low values 0.967 | S. cerevisiae deletion strains, locus YPL106C, strain sse1, hits give low values 0.931 | S. cerevisiae deletion strains, locus YPL240C, strain hsp82, hits give low values 0.978 | S. cerevisiae deletion strains, locus YPL241C, strain CIN2, hits give low values 0.986 | S. cerevisiae deletion strains, locus YPR119W, strain clb2, hits give low values 0.969 | S. cerevisiae deletion strains, locus YPR141C, strain kar3, hits give low values 0.975 | S. cerevisiae deletion strains, locus YPR163C, strain tif3, hits give low values 0.965 | S. cerevisiae deletion strains, locus YPR167C, strain met16, hits give low values 0.986 | S. cerevisiae deletion strains, strain wtn01, hits give low values 0.972 | S. cerevisiae strains, strain wild type, hits give low values 0.976
active: S. cerevisiae deletion strains, locus YKR001C, strain vps1, hits give low values 0.857 | S. cerevisiae deletion strains, locus YLR262C, strain YPT6 (second series), hits give low values 0.856 | S. cerevisiae deletion strains, locus YNL071W, strain lat1, hits give low values 0.857 | S. cerevisiae deletion strains, locus YNL307C, strain MCK1, hits give low values 0.733

Reference: PubChem BioAssay AID1159580 (chemical genetic matrix, 2015)
